Results as given in PubChem BioAssay (NCI).
This is part of a sample that, as a whole, favours compounds with a hit. Of some 79,000 tested, about 15% had one in any assay. The source made the active and inactive calls. No stated cut-off is given here; in the data, active means growth inhibition above about 70%; inactive means the rest.

Experiments:
[1] = NCI Yeast Anticancer Drug Screen. Data for the rad50 strain (AID 155);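 further: 0% = growth of vehicle-only cultures of the same strain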; conditions: S. cerevisiae rad50 strain growth inhibition; at 50.0 µM; stronger effect = higher value
Procedure, shortened: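 DNA repair mutant yeast, compound exposure, growth read-out; inhibition is taken relative to vehicle.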

[2] = NCI Yeast Anticancer Drug Screen. Data for the mec2-1 strain (AID 157); conditions: S. cerevisiae mec2-1 strain, at 50.0 µM, stronger effect = higher value
Procedure, shortened: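 Cells of the genetically defined mec2-1 yeast strain are incubated with test compound. Inhibition of growth is calculated against vehicle-treated controls.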

[3] = NCI Yeast Anticancer Drug Screen. Data for the sgs1 mgt1 strain (AID 161);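 further: 0% = growth of cultures given vehicle only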; conditions: S. cerevisiae sgs1 mgt1 strain, at 50.0 µM, stronger effect = higher value
Procedure, shortened: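 Genetically altered yeast, compound exposure, growth inhibition relative to vehicle.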

[4] = NCI Yeast Anticancer Drug Screen. Data for the cln2 rad14 strain (AID 165);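 further: 0% = growth equal to vehicle treated cultures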; conditions: S. cerevisiae cln2 rad14 strain, at 50.0 µM, stronger effect = higher value
Procedure, shortened: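 The screen exposed genetically defined yeast (cln2 rad14) to test compounds and scored growth inhibition relative to vehicle-treated controls.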

[5] = NCI Yeast Anticancer Drug Screen. Data for the bub3 strain (AID 167); conditions: S. cerevisiae bub3 mutant strain, at 50.0 µM, stronger effect = higher value
Procedure, shortened: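 In this screen, a yeast mutant lacking normal mitotic checkpoint function is challenged with compound. Relative growth versus vehicle gives the inhibition value.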

[6] = NCI Yeast Anticancer Drug Screen. Data for the mlh1 rad18 strain (AID 175); conditions: S. cerevisiae mlh1 rad18 strain growth inhibition; at 50.0 µM; stronger effect = higher value
Procedure, shortened: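 Compound-treated yeast growth, normalised to vehicle controls. Strain bears defined DNA repair mutations.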

Measured: growth inhibition

Cc1ccccc1NC(=O)Nc1ccccc1C
inactive: [1] -3.8% | [2] -15.3% | [3] 3.45% | [4] -23% | [5] -20.2% | [6] -11.9%

C#CCOC(=O)[C@@H](C)c1ccc2cc(OC)ccc2c1
inactive: [1] 11.2% | [2] 4.25% | [3] 52.3% | [4] 17.4% | [5] 36.6% | [6] 43%

SCc1ccc(CS)s1
inactive: [1] 4.65% | [2] -1.75% | [3] -1.65% | [4] 17.8% | [5] 23.2% | [6] -4.3%

CC1(C)N=C(N)N=C(N)N1c1ccc(C(F)(F)F)cc1
inactive: [1] 4.15% | [2] 10.1% | [3] 7.85% | [4] -0.5% | [5] 49% | [6] 29.4%

C=CC1CNCCC1CC(=O)OCC (centres undefined)
inactive: [1] -16.6% | [2] -5.55% | [3] 3% | [4] -12.4% | [5] 4.45% | [6] -24.4%

N/N=C(\Cc1ccccc1)NN=C(N)N
inactive: [1] 13.6% | [2] -11.2% | [3] 14.8% | [4] 20.1% | [5] -9.45% | [6] 20.3%

CCCCCCCCCCCCCCCCOCC(CCl)OP(=O)(O)OP(=O)(O)OCC1OC(n2ccc(N)nc2=O)C(O)C1O (centres undefined)
inactive: [1] -33.3% | [2] -38.9% | [3] 15.1% | [4] -35% | [5] -37.4% | [6] -95.4%

O=C(NO)c1ccc(O)c(O)c1
inactive: [1] 2.1% | [2] 14.4% | [3] 5.55% | [4] -8.25% | [5] -8.45% | [6] -39%

O=C(CC(O)(C(F)(F)F)C(F)(F)F)c1ccc(Br)cc1
inactive: [1] 4.35% | [2] 19.6% | [3] 5.45% | [4] -8.25% | [5] 14.1% | [6] 49.4%

Cc1ccccc1N=C(N)Nc1ccccc1C
inactive: [1] -25.5% | [2] -29.9% | [3] -44.3% | [4] 5.7% | [5] -38.7% | [6] -52.4%

CC1=CC=CNC1(N)Br (centres undefined)
inactive: [1] 3.7% | [2] 4% | [3] 15.8% | [4] 19.4% | [5] 7.55% | [6] -4.9%

CC(C)CCC[C@@H](C)[C@H]1CC[C@@]2(C)[C@@H]3CC[C@@H]4C(=O)CC[C@]4(C)[C@H]3CC[C@]12C
inactive: [1] 31.3% | [2] 1.5% | [3] 41.5% | [4] 26.8% | [5] 1.6% | [6] 42.1%

Nc1ncnc2scnc12
inactive: [1] 14.4% | [2] -0.55% | [3] -8.5% | [4] 0.9% | [5] -3.25% | [6] 1.65%

C[C@@H]1C(=O)OCC2=C3C[C@@H](CC[C@@]3(C)C=CC2=O)[C@H](C)C(=O)OCC2=C3C[C@H]1CC[C@@]3(C)C=CC2=O
inactive: [1] 4.3% | [2] -3.7% | [3] -1.35% | [4] 15.7% | [5] 1.7% | [6] 20.8%

C=C(Cl)CSc1ncnc2nc[nH]c12
inactive: [1] 34.5% | [2] 22.9% | [3] 18.2% | [4] 8.05% | [5] 30.6% | [6] 36.4%

CO[C@@]12C[C@@H](C)C3=CCC(C)=C3CC1=C(C)C(=O)O2
inactive: [1] 8.9% | [2] -4.05% | [3] 16.6% | [4] 2.9% | [5] 26.4% | [6] -68.3%

c1ccc(-c2nc(-c3nn[nH]n3)c3ccccc3n2)cc1
inactive: [1] -1.2% | [2] 13.7% | [3] 2.85% | [4] -19.6% | [5] 14.5% | [6] 20.8%

CN(N=O)C(=O)NCCc1ccccc1
inactive: [1] 13.6% | [2] -11.9% | [3] 11.6% | [4] -36.6% | [5] -5.2% | [6] 16.2%

CC(=O)Nc1ccc(Br)cc1C
inactive: [1] 25.1% | [2] 1.95% | [3] 2.25% | [4] -10.9% | [5] -2.4% | [6] 30.6%

NC(=O)c1ccccc1Sc1ccccc1C(N)=O
inactive: [1] -4.6% | [2] 2.35% | [3] 5.4% | [4] 2.45% | [5] 1.65% | [6] 0.6%

O/N=C\c1cccc[n+]1Cc1ccc2ccccc2c1Br
inactive: [1] -1.7% | [2] 1.95% | [3] -7.55% | [4] -7.05% | [5] 10.7% | [6] -1.75%

CC1(C)CC(C(N)=O)C(=O)O1 (centres undefined)
inactive: [1] -17.4% | [2] -4.15% | [3] -21.6% | [4] -25.9% | [5] 5.1% | [6] -2.4%

CC(=O)CC(C)(C)NC(=S)NCCO
inactive: [1] 1.2% | [2] -26.5% | [3] 2% | [4] -29.4% | [5] -8.85% | [6] -13.4%

CCCCc1ccc2nc3cc4ccccc4cc3nc2c1
inactive: [1] 12.8% | [2] 51.1% | [3] 32.6% | [4] -16% | [5] 20.6% | [6] 7.6%

C/C(=C\Cc1cc(O)c(C)cc1O)CC/C=C(\C)Cc1cc(C)co1
inactive: [1] -14.9% | [2] -19.7% | [3] -35.5% | [4] 17.9% | [5] -1.3% | [6] -8.75%

CC1(C)C=C(O)C=C(O)C1
inactive: [1] 14.2% | [2] 2.8% | [3] 17.4% | [4] -2.25% | [5] 6.55% | [6] 2.5%

CCN(C(=O)/C=C/c1ccccc1)C1CCCCC1
inactive: [1] 17.2% | [2] 27.9% | [3] 53.2% | [4] 47.2% | [5] 35.5% | [6] 48.5%

CCOC(=O)CNC(=O)CNC(=O)CNC(=O)CN
inactive: [1] 0.1% | [2] 2.5% | [3] 15.8% | [4] -20.4% | [5] -3.85% | [6] -16.6%

C#CCN(CCCC)CCCC
inactive: [1] -14.2% | [2] -21.1% | [3] -5.55% | [4] -33.4% | [5] -39.9% | [6] -10.3%

CN(C1CCCCC1)S(=O)(=O)c1ccc(N)cc1
inactive: [1] 7.65% | [2] -3.35% | [3] 12% | [4] 11.4% | [5] 5.25% | [6] 24.5%

Cc1ccc(S(=O)(=O)N(C)c2cc(Cl)c(C(=O)O)cc2Cl)cc1
inactive: [1] -0.7% | [2] -14.9% | [3] 5.85% | [4] 4.05% | [5] -14.3% | [6] 15.1%

ONc1cnc2ccccc2n1
inactive: [1] -34.9% | [2] -30.4% | [3] -3.5% | [4] -49.2% | [5] -4.8% | [6] 0.4%

CC(C)(C)CC(C)(C)c1ccc(OCCOc2ccc(S(=O)(=O)O)cc2[N+](=O)[O-])cc1
active: [3] 71.7%
inactive: [1] 68.8% | [2] 30.9% | [4] 1.65% | [5] -8.85% | [6] 37.2%

Cc1ccc(S(=O)(=O)NC(=O)C2(Br)S(=O)(=O)OCCOS2(=O)=O)cc1
inactive: [1] 1.25% | [2] -28.4% | [3] 6.1% | [4] -54.9% | [5] 24.6% | [6] 12%

NC(N)=NC(N)=Nc1ccccc1Br
inactive: [1] -20.9% | [2] -19.5% | [3] -4.4% | [4] -26.1% | [5] 7.05% | [6] -3.85%

Cc1[nH]c(=O)c(C#N)c(C)c1[N+](=O)[O-]
inactive: [1] -0.05% | [2] 20.3% | [3] 3.95% | [4] -35.7% | [5] 10.6% | [6] 1.9%

COC(=O)C1C2OC(C(Br)C2Br)C1C(=O)O (centres undefined)
inactive: [1] -6.2% | [2] 2.2% | [3] 7.1% | [4] 2.2% | [5] 9.95% | [6] 3.8%

CCC1CCC(C(C)(C)C)C(=O)C1 (centres undefined)
inactive: [1] 6.45% | [2] 1.75% | [3] 2.55% | [4] -11.3% | [5] 3.7% | [6] -4%

CSc1ncc(Br)c(Sc2nccn2C)n1
inactive: [1] 11.4% | [2] 7.3% | [3] 14.3% | [4] 4.7% | [5] -12% | [6] 2.85%
